About 79,000 compounds went through this panel and 15% of them were active in at least one assay; those are over-represented in the sample as a whole. A number with no mark means an inactive call. Calls of active or inactive are those of the source. Rule as the data show it: active = growth inhibition above about 70%; inactive = the rest. *1 amine or outer side, *2 acyl side, *3 side chain or, on linkers, in order; H or OH if unused. Where a SMILES comes first, the peptide text is derived from it. The star is where a group is joined. γGlu = O=C(O)[CH](CCC(=O)[*:2])N[*:1]; Boc = CC(C)(C)OC(=O)*; NHOH = ON*
Legend:
[1] = NCI Yeast Anticancer Drug Screen. Data for the rad50 strain (AID 155);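 also: 0% = growth of vehicle-only cultures of the same strain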; conditions: S. cerevisiae rad50 strain growth inhibition; at 50.0 µM; hits give high values
Summary of the method: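 A DNA repair-deficient yeast mutant serves as the test organism; compound-induced growth inhibition is calculated against vehicle-treated cells.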

[2] = NCI Yeast Anticancer Drug Screen. Data for the mec2-1 strain (AID 157); conditions: S. cerevisiae mec2-1 strain, at 50.0 µM, hits give high values
Summary of the method: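 Growth inhibition is read against vehicle-treated controls after compound exposure of the mec2-1 yeast strain, which is defective in DNA damage repair or cell cycle control.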

[3] = NCI Yeast Anticancer Drug Screen. Data for the sgs1 mgt1 strain (AID 161);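 also: 0% = growth of cultures given vehicle only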; conditions: S. cerevisiae sgs1 mgt1 strain, at 50.0 µM, hits give high values
Summary of the method: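 Compounds are added to genetically altered yeast, and growth is compared with cultures given vehicle alone to give percent inhibition.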

[4] = NCI Yeast Anticancer Drug Screen. Data for the cln2 rad14 strain (AID 165);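 also: 0% = growth equal to vehicle treated cultures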; conditions: S. cerevisiae cln2 rad14 strain, at 50.0 µM, hits give high values
Summary of the method: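 Growth inhibition, relative to vehicle-treated controls, is the read-out. The test organism is a yeast strain with defined genetic alterations, cln2 rad14.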

[5] = NCI Yeast Anticancer Drug Screen. Data for the bub3 strain (AID 167); conditions: S. cerevisiae bub3 mutant strain, at 50.0 µM, hits give high values
Summary of the method: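 Inhibition values come from growth of compound-treated mutant yeast normalised to vehicle-treated controls.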

[6] = NCI Yeast Anticancer Drug Screen. Data for the mlh1 rad18 strain (AID 175); conditions: S. cerevisiae mlh1 rad18 strain growth inhibition; at 50.0 µM; hits give high values
Summary of the method: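 Cells of a genetically altered yeast strain, deficient in DNA damage repair, were treated with compound. Their growth was then compared with that of vehicle-treated cultures to give inhibition.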

| Structure (SMILES) | growth inhibition [1] | growth inhibition [2] | growth inhibition [3] | growth inhibition [4] | growth inhibition [5] | growth inhibition [6] |
| --- | --- | --- | --- | --- | --- | --- |
| CNC(=O)CNC(=O)C(NC(=O)CNC(=O)C1CCCN1C(=O)C(C)NC(=O)C(NC(=O)OC(C)(C)C)C(C)C)C(C)C (stereo unspecified) (Boc-VAPGVG-NHMe; configuration not given here) | -12.9% | -23.6% | -11.8% | -11% | -16.2% | -18.2% |
| S=C([S-])[P+](C1CCCCC1)(C1CCCCC1)C1CCCCC1 | -30.9% | -39.1% | -28.2% | -29.2% | -39.1% | -39.2% |
| CC(C)CC([N+](C)(C)C)P(=O)([O-])O (stereo unspecified) | -4.4% | 1.6% | -4.7% | -9.2% | 20.9% | -3.5% |
| OCCCCCCN=Cc1ccccc1O.OCCCCCCN=Cc1ccccc1O.[Cu] | 47.9% | -1.2% | 72.2% (active) | -48.2% | 4.25% | 14.8% |
| CC(C)C(CCN1CCCC1(C)C)(C(N)=O)c1ccccc1 (stereo unspecified) | -4.85% | -12.6% | -4.2% | -34% | 9.6% | 7.75% |
| CCOc1c(N=Nc2cccc([N+](=O)[O-])c2)c(C)nn1C(N)=S | -42.2% | -34.1% | -7.85% | -28.9% | -3.35% | -16% |
| COc1cc(C(=O)C/C(CCC(=O)Nc2ccc(Cl)cc2Cl)=N/Nc2nnc(C)n2N)ccc1O | -19.6% | -4.2% | -25.6% | 13.4% | 7.1% | -5.05% |
| CCOC(=O)c1c(C)[nH]c(C)c1/C=C/C(=O)O | 0.95% | -5.1% | -0.9% | 1.45% | 2.35% | -0.8% |
| CCOC(=O)c1cn2ccccc2c1C(=O)OCC | 3.5% | -3.1% | -7.45% | -23.2% | -4.1% | -14.8% |
| Cc1cc(C)c(C)c(C)c1C | 17.6% | -8.15% | 14.8% | 2.55% | -3.6% | 20.6% |
| CCS(=O)(=O)N(CC(=O)O)Cc1ccccc1 | -4.95% | 7.3% | -13.4% | 0.95% | 6.8% | 0.65% |
| CCCCCC(=O)O | -20.2% | -7.1% | -42.1% | 26.9% | -38.9% | 16.8% |
| COC(=O)C#Cc1cccc(OC)c1OC | 22.1% | 14.9% | 22.9% | -31.2% | 12.3% | 10.2% |
| CC(C)(C)C1CC[C@H]2c3c([nH]c4ccc(Br)cc34)[C@H]3C(=O)N(c4ccccc4)C(=O)[C@H]3[C@H]2C1 (stereo partly specified) | 18.4% | -2.7% | 27.2% | 29.4% | -0.15% | 12.6% |
| Cc1ccc(NC(=O)CCC(NS(=O)(=O)c2ccc(C)cc2)C(=O)O)cc1 (stereo unspecified) | 26.4% | 17.5% | 25.6% | 18.6% | -1.1% | 42.1% |
| CC(=O)N(C)C1=C(Sc2ccc([N+](=O)[O-])cc2)C(=O)c2ccccc2C1=O | 97% (active) | 99.5% (active) | 97.5% (active) | 99% (active) | 99.1% (active) | 98.9% (active) |
| COC(=O)c1ccc([N+](=O)[O-])cc1C(=O)OC | 4.85% | -16.7% | -42.1% | -12.3% | -52.8% | -3.2% |
| COc1ccc(-c2c(C#N)c(S)n(C3OC(COC(C)=O)C(OC(C)=O)C(OC(C)=O)C3OC(C)=O)c(=O)c2C#N)cc1 (stereo unspecified) | -18.1% | -12.2% | -6.3% | -16.3% | 16.4% | 14% |
| O=C1CCC(=O)N2CCCCN12 | -4.7% | -12.4% | 11% | 18.6% | 22.5% | 13.1% |
| CCOC(=O)c1ccc(CSc2ccccc2C(=O)OCC)cc1 | -10.3% | -13.1% | 9.95% | -60.1% | -17.1% | -43.2% |
| C[C@H]1C(=O)OCN1C(=O)OCc1ccccc1 | 0.05% | 16.4% | 12.3% | -6% | 12.6% | -0.5% |

| Structure (SMILES) | growth inhibition [1] | growth inhibition [2] | growth inhibition [3] | growth inhibition [4] | growth inhibition [5] | growth inhibition [6] |
| --- | --- | --- | --- | --- | --- | --- |
| CC(=O)c1ccc2ccc3ccccc3c2c1O | -3.85% | -8.75% | -14.3% | -30.6% | -8.4% | 5.25% |
| CCOC(=O)/C=C(\Nc1ccc(C(c2ccccc2)(c2ccccc2)c2ccccc2)cc1)C(=O)OCC | 38.2% | 9.9% | 32% | 20.2% | -7.3% | 27.1% |
| CCc1cccc(C)c1NC(=S)NC(=O)c1ccccc1C(=O)NC(=S)Nc1c(C)cccc1CC | 12.3% | 7.7% | 0.95% | 20.9% | 11.8% | 20.4% |
| O=C(Cc1ccccc1)NCc1ccccc1Cl | -1.05% | 9.2% | 5.65% | 0.05% | 9.75% | 6.05% |
| COc1ccc(-c2cc(C(=O)O)c3cc4ccccc4cc3n2)cc1Br | 8.6% | -15.9% | 13.7% | 24.3% | 2.95% | 10.9% |
| O=C(OCC1OC(n2ccc(=O)[nH]c2=O)C(F)C1OC(=O)c1ccccc1)c1ccccc1 (stereo unspecified) | 24.1% | 4.3% | 8.6% | 17.7% | 7.15% | 2.3% |
| CCCCCC/C=C/C(N)=O | 5.75% | 5.6% | -7.8% | 12.1% | -20.2% | 8.35% |
| CC(=O)Oc1ccccc1Cl | 18.1% | 31.5% | 25.9% | 13.3% | 19.1% | 16.8% |
| NC(CCC(=O)NC(CCC(=O)NO)C(=O)NCC(=O)O)C(=O)O (stereo unspecified) (γGlu-Glu(NHOH)-Gly-OH; configuration not given here) | -29.5% | -3.2% | -11.6% | 2.05% | -4.85% | -42.5% |
| O=C1CCCNC(=O)CCCN1 | 15% | -9.55% | -5.45% | -40.5% | -14.3% | -5.9% |
| CC1=NCC(C)S1 (stereo unspecified) | -3.3% | -9.95% | 7% | -6.05% | -9.3% | -5.75% |
| O=C1/C(=C/c2ccc(C(=O)O)cc2)CNC/C1=C\c1ccc(C(=O)O)cc1 | -7.4% | -14.9% | -3.05% | -15.4% | 3.8% | -11.8% |
| CC(C)(O)C(F)(F)F | 13.8% | -5.85% | 27.1% | 12.2% | -3.4% | 25.5% |
| CCCCCCCCCCCCCCCc1cc(O)ccc1N=O | -3.8% | -16.5% | -8.3% | -3.45% | -1.05% | -11.7% |
| C/C(=C/c1ccccc1)OC(=O)c1ccccc1 | 25.7% | 4.55% | 10.8% | -1.85% | 26.4% | 36.2% |
| N#Cc1ccccc1Br | 21.4% | -19.8% | 21.1% | 11.8% | 11.8% | 29.8% |
| CC(=O)NCCSC(=O)CCCCCCCCC(=O)SCCNC(C)=O | 11.8% | -0.25% | 27.2% | 22.1% | 6.55% | 6.5% |
| S=C(Nc1ccccc1)Nc1nc(-c2ccccc2)c(N=Nc2ccc(Cl)cc2)s1 | 42.5% | 2.6% | 22.2% | 18.6% | -0.85% | 9.45% |
| O=C1c2ccccc2C(=O)c2c(Cl)ccc(O)c21 | 3.15% | 11.2% | 3.8% | 0.1% | 30.4% | 19.9% |
| COC(=O)/C=C\C1(CC(C)C)N=C(c2ccccc2)OC1=O (stereo unspecified) | 14.9% | 25.1% | 15.8% | 11.2% | 36.1% | 26.8% |
